Results reported in ChEMBL document CHEMBL1961873, “Compounds: GSK PKIS; Assays: Nanosyn kinase panel” (2012).

Tests used:
[1] = biological target: Tyrosine-protein kinase Fer (Homo sapiens) (UniProt P16591); settings: at 1 µM
[2] = biological target: Tyrosine-protein kinase Fes/Fps (Homo sapiens) (UniProt P07332); settings: at 0.1 µM
[3] = biological target: Tyrosine-protein kinase Fes/Fps (Homo sapiens) (UniProt P07332); settings: at 1 µM
[4] = biological target: Fibroblast growth factor receptor 1 (Homo sapiens) (UniProt P11362); settings: at 0.1 µM
[5] = biological target: Fibroblast growth factor receptor 1 (Homo sapiens) (UniProt P11362); settings: at 1 µM
[6] = biological target: Fibroblast growth factor receptor 2 (Homo sapiens) (UniProt P21802); settings: at 0.1 µM
[7] = biological target: Fibroblast growth factor receptor 2 (Homo sapiens) (UniProt P21802); settings: at 1 µM
[8] = biological target: Fibroblast growth factor receptor 3 (Homo sapiens) (UniProt P22607); settings: at 0.1 µM
[9] = biological target: Fibroblast growth factor receptor 3 (Homo sapiens) (UniProt P22607); settings: at 1 µM
[10] = biological target: Fibroblast growth factor receptor 4 (Homo sapiens) (UniProt P22455); settings: at 0.1 µM;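 also: values are mean percent inhibition of FGFR4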
Fibroblast growth factor receptor 4 (Homo sapiens), sequence (P22455 22-802 limits assumed): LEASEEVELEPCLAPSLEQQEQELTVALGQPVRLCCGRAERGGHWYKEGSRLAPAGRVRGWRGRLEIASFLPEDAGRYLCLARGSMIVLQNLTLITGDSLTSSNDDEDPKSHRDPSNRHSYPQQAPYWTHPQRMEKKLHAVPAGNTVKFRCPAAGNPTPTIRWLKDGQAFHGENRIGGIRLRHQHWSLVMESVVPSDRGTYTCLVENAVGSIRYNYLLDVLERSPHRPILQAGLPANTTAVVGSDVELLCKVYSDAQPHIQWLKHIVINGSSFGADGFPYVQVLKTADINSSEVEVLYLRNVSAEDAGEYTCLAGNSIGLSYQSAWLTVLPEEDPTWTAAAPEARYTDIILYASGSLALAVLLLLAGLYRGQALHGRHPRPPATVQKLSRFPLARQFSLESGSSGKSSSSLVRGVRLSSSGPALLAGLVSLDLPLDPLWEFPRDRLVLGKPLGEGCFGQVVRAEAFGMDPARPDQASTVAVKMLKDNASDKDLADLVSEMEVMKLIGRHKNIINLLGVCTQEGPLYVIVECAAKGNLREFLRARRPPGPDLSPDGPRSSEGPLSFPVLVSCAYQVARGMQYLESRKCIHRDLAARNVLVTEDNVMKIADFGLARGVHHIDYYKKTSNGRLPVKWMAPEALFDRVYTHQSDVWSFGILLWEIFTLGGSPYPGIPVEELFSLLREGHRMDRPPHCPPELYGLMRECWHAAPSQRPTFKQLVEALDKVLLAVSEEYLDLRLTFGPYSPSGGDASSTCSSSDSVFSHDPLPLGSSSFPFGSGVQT

Fibroblast growth factor receptor 3 (Homo sapiens), sequence (P22607 23-806 limits assumed): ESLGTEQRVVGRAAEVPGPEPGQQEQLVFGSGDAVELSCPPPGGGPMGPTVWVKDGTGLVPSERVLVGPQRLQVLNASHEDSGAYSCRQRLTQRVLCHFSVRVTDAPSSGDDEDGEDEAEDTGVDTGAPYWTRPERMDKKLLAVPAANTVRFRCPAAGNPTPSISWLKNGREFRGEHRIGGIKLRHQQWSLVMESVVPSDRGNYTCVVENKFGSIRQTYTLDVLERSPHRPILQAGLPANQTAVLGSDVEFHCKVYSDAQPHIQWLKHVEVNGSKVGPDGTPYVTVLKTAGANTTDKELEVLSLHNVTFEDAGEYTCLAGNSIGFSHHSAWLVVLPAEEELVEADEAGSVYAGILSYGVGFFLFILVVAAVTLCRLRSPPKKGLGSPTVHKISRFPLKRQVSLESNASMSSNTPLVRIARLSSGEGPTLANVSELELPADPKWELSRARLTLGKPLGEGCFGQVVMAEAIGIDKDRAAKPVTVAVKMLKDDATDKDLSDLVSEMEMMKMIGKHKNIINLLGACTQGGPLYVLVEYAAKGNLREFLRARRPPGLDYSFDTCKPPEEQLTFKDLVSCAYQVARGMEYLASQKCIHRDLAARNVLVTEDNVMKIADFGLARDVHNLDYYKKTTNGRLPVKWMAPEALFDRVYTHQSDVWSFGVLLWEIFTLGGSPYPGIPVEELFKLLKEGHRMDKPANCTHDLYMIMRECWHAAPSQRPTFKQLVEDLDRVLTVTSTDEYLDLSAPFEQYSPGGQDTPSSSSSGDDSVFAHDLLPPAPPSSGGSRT
Fibroblast growth factor receptor 2 (Homo sapiens), sequence (P21802 22-821 limits assumed): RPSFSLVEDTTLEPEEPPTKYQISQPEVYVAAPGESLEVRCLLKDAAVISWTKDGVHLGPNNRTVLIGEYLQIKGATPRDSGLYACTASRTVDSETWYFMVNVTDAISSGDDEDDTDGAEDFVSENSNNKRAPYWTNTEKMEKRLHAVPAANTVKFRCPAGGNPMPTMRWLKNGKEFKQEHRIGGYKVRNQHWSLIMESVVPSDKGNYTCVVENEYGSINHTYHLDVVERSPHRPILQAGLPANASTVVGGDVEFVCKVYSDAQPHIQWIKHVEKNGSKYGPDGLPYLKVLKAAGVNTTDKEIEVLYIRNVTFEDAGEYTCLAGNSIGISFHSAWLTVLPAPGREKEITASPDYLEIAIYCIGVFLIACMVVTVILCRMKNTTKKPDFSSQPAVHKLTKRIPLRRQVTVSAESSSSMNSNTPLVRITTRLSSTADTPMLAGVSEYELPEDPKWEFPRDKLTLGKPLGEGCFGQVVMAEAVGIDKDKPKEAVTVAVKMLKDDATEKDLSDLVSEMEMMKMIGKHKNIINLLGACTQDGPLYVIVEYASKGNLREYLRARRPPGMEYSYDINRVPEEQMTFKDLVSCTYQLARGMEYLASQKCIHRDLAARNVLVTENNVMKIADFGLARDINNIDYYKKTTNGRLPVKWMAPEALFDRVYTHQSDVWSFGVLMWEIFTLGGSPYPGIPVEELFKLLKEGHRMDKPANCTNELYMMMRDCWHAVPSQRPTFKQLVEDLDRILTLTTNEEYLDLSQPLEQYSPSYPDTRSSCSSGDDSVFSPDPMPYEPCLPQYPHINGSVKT
Tyrosine-protein kinase Fer (Homo sapiens), sequence (P16591 whole entry, looked up): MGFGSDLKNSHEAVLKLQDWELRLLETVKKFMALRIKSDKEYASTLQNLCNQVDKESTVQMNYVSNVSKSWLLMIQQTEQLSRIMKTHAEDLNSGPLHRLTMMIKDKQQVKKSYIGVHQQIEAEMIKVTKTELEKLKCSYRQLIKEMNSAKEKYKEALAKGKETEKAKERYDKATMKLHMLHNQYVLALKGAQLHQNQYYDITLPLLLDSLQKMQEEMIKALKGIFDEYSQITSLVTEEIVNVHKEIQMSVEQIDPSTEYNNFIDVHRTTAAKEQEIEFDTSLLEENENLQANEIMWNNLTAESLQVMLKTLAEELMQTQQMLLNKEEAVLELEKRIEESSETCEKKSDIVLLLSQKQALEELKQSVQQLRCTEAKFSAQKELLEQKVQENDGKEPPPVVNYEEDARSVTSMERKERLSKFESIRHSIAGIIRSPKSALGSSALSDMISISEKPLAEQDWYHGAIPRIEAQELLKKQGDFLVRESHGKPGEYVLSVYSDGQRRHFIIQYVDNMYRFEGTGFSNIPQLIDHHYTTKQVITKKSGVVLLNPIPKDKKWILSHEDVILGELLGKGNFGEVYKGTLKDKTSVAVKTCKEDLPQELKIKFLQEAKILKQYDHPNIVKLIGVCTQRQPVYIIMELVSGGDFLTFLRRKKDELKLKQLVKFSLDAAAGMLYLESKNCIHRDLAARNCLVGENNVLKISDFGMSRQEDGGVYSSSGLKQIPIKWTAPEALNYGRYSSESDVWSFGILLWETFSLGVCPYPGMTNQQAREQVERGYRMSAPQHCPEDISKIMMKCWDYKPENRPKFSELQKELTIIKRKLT
Fibroblast growth factor receptor 1 (Homo sapiens), sequence (P11362 22-822 limits assumed): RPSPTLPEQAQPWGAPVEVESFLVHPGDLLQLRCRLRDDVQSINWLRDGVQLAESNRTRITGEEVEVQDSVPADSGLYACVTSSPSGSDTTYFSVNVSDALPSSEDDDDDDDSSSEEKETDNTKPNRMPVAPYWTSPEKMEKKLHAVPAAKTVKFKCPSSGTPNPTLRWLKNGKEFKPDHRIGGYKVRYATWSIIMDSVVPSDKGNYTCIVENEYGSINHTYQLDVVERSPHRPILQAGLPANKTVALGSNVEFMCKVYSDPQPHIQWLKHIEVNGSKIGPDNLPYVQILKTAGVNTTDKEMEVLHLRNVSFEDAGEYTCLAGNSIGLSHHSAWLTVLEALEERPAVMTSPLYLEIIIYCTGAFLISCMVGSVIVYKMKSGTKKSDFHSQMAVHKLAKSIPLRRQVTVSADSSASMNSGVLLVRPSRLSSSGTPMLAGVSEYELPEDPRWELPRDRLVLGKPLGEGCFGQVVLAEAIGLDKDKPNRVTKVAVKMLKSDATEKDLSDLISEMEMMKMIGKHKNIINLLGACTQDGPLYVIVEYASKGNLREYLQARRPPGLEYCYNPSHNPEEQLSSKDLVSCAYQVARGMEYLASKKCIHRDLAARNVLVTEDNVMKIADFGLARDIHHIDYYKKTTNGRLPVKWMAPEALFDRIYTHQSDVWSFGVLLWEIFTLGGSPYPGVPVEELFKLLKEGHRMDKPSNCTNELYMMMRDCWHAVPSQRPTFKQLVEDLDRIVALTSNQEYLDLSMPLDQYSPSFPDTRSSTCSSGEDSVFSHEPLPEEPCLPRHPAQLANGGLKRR
Tyrosine-protein kinase Fes/Fps (Homo sapiens), sequence (P07332 whole entry): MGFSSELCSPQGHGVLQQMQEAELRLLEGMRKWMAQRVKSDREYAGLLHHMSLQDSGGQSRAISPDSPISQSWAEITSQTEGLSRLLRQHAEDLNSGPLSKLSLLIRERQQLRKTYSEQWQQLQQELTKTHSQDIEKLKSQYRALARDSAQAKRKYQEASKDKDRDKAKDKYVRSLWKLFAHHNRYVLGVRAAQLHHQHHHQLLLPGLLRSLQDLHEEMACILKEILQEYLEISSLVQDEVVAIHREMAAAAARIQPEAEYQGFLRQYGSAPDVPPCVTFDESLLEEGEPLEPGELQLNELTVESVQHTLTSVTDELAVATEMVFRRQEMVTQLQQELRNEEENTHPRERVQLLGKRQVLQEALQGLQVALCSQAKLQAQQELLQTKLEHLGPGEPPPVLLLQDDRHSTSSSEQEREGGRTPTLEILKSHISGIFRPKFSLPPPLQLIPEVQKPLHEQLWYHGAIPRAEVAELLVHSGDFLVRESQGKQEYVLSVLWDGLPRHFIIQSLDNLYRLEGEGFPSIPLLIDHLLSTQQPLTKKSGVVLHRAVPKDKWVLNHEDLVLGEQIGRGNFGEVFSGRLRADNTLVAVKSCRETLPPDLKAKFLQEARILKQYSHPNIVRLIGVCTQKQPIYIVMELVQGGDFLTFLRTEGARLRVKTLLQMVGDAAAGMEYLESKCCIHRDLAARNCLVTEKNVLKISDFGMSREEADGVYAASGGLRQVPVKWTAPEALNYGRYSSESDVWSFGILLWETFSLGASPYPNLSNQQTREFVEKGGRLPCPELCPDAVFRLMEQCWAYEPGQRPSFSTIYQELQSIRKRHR

Structure (SMILES) | inhibition [1] [%] | inhibition [2] [%] | inhibition [3] [%] | inhibition [4] [%] | inhibition [5] [%] | inhibition [6] [%] | inhibition [7] [%] | inhibition [8] [%] | inhibition [9] [%] | inhibition [10] [%]
O=C(O[C@H]1CN[C@H](C#Cc2cc3ncnc(Nc4ccc(Cc5ccccc5)cc4)c3s2)C1)N1CCOCC1 | -0.65 | 1.87 | 1.71 | 1.97 | 2.47 | 2.52 | 1.51 | 1.73 | 0.73 | 4.79
CC(=O)Nc1cccc(C#Cc2cncnc2Nc2ccc(OCc3cccc(F)c3)c(Cl)c2)c1 | 1.14 | 3.02 | 3.58 | 5.54 | 8.04 | 2.27 | 5.67 | 4.66 | 5.53 | 0.9
CS(=O)(=O)CCNCc1coc(-c2ccc3ncnc(Nc4ccc(OCc5ccccc5)cc4)c3c2)c1 | 1.36 | 2.79 | 3.78 | 3.21 | 2.53 | 3.27 | 4.29 | 5.11 | 3.99 | 4.22
CNC(=O)c1cncc(/C=C/c2ccccc2Cl)c1 | 3.78 | 0.21 | 0.02 | -1 | -1.84 | -1.98 | 4.23 | 0.84 | 1.98 | 1.47
COC(=O)c1sc(-n2cnc3cc(OC)c(OC)cc32)cc1OCc1ccccc1C(F)(F)F | 4.19 | 3.47 | 3.74 | 3.22 | 12.9 | 3.5 | 23 | 6.13 | 13.9 | -3.87
N#Cc1c(NC(=O)CN2CCOCC2)sc2c1CCCC2 | 9.05 | 3.37 | 6.23 | 4.57 | 3.5 | 3.03 | 7.88 | 3.63 | 6.45 | -0.36
COc1cccc(-n2ncc3c(N/N=C/c4ccc(F)cc4)ncnc32)c1 | 4.95 | 2.58 | 3.42 | 2.86 | -0.23 | 6.26 | 8.02 | 6.59 | 6.78 | -0.12
Cc1ccc(O)cc1Nc1ccnc2cc(-c3ccccn3)ccc12 | 8.05 | 4.23 | 8.97 | 15.1 | 46.6 | 12.8 | 43.2 | 8.93 | 25.8 | 9.41
CN(C)CCOc1ccc(-c2nc(-c3ccncc3)c(-c3ccc4c(c3)CC/C4=N\O)[nH]2)cc1 | 5.81 | 2.16 | 2.53 | 6.05 | 2.14 | 4.67 | 4.48 | 5.89 | 4.69 | 0.23
COc1cc(N2CCN(C(C)C)CC2)ccc1Nc1nc(Nc2ccc(F)cc2C(N)=O)c2cc[nH]c2n1 | 82.8 | 39.9 | 81.7 | 6.98 | 2.33 | 7.72 | 3.84 | 7.85 | 3.24 | 4.7
N#Cc1c(NC(=O)c2ccc(F)cc2)sc2c1CCCC2 | 0.95 | 0.56 | 1.22 | 1.48 | 2.08 | 1.6 | 3.48 | 1.58 | 2.77 | 0.23
Fc1cccc(COc2ccc(Nc3ncnc4sc(-c5ccco5)cc34)cc2Cl)c1 | 3.22 | 3.4 | 2.89 | 1.73 | 5.35 | 4.08 | 8.41 | 5.53 | 5.9 | 0.31
Nc1nc(-c2cccc(Cl)c2)c(-c2ccc3ncccc3n2)s1 | 3.32 | 3.08 | 4.47 | 3.71 | 7.27 | 5.51 | 7.42 | 4.38 | 8.26 | -1.18
CCCN1CCC(c2ccc(Nc3nc(Nc4cc(F)ccc4C(N)=O)c4cc[nH]c4n3)c(OC)c2)CC1 | 82.4 | 62.5 | 80.5 | 2.31 | 2.41 | 3.25 | 6.48 | 3.99 | 1.74 | -5.38
Cc1cccc2c1NC(=O)/C2=N\Nc1ccc(S(N)(=O)=O)cc1 | 0.93 | 2.06 | 2.97 | 6.31 | 5.84 | 7.75 | 3.25 | 3.97 | 3.33 | 2.12
[O-][S+]1CCN(Cc2ccc(-c3ccc4ncnc(Nc5ccc(OCc6cccc(F)c6)c(Cl)c5)c4c3)o2)CC1 | 4.93 | 5 | 4.91 | 3.95 | 9.17 | 7.74 | 9.73 | 8.06 | 7.32 | 5.9
CCn1c(-c2nonc2N)nc2ccccc21 | 8.61 | 3.26 | 2.57 | 2.08 | 2.29 | 0.75 | 4.22 | 2.45 | 2.35 | 0.05

Structure (SMILES) | inhibition [1] [%] | inhibition [2] [%] | inhibition [3] [%] | inhibition [4] [%] | inhibition [5] [%] | inhibition [6] [%] | inhibition [7] [%] | inhibition [8] [%] | inhibition [9] [%] | inhibition [10] [%]
CCn1c(-c2nonc2N)nc2c(C#CC(C)(C)O)nc(OC[C@H](N)c3ccccc3)cc21 | 7.41 | 4.38 | 7.88 | 4.14 | 2.91 | 4.95 | 4.18 | 9.04 | 3.32 | 3.89
Cc1cccc(Nc2ncc(-c3ccccc3)o2)c1 | 7.96 | 1.97 | 3.44 | 5.23 | 3.22 | 6.15 | 6.52 | 6.68 | 4.17 | 2.94
CCCN(CCS(C)(=O)=O)Cc1ccc(-c2ccc3ncnc(Nc4ccc(OCc5cccc(F)c5)c(Cl)c4)c3c2)o1 | 5.25 | 1.38 | 1.43 | 3.02 | 2.95 | -0.3 | 2.2 | 3.56 | 2.41 | 1.61
COc1ccc(CNC(=O)c2ccc(-c3cc(-c4nnc(C)o4)ccc3C)cc2)cc1 | 4.77 | 1.89 | 2.09 | 3.05 | 2.33 | 3.51 | 5.88 | 2.91 | 5.29 | 3.34
Fc1ccc(-c2nn3ccccc3c2-c2ccncc2)cc1 | 0.75 | 0.57 | 0.96 | 3.29 | 0.56 | -0.01 | 6.38 | 5.68 | 2.66 | 0.84
Nc1ncc(-c2cccc(S(N)(=O)=O)c2)c2scc(-c3ccc(F)c(Cl)c3)c12 | 30 | 4 | 7.1 | 2.01 | 16.1 | 8.86 | 32.8 | 6.12 | 23.3 | 2.27
CCn1c(-c2nonc2N)nc2c(C#CC(C)(C)O)ncc(OC3CCNCC3)c21 | 3.91 | 2.9 | 5.88 | 1.54 | -4.66 | 9.23 | 11.4 | 7.92 | 2.73 | 6.43
Cc1ccc2c(-c3ccnc(Nc4ccccc4)n3)c(-c3ccc(F)cc3)nn2n1 | 8.06 | 2.61 | 5.64 | 9.59 | 10.9 | 7.81 | 13 | 6.27 | 8.54 | 1.19
CCOc1ccc2c(-c3ccnc(Nc4cccc(C(F)(F)F)c4)n3)cnn2n1 | 7.63 | 2.3 | 2.59 | 2.54 | 7.08 | 3.04 | 7.12 | 2.18 | 5.74 | -0.43
CC(C)COC(=O)c1ccc2c(c1)/C(=C/Nc1ccc(S(N)(=O)=O)cc1)C(=O)N2 | 11.1 | -0.89 | -0.27 | 0.13 | 4.86 | -0.6 | 17.3 | 0.1 | 10.8 | 4.93
COc1cc2ncn(-c3cc(OCc4ccccc4C(F)(F)F)c(C(=O)N(C)C)s3)c2cc1OC | 3.02 | 0.2 | 0.64 | -1.23 | 10.3 | 2.76 | 20.8 | 1.53 | 8.98 | -1.7
CCNC(=O)O[C@H]1CN[C@H](C#Cc2cc3ncnc(Nc4ccc(OCc5cccc(F)c5)c(Cl)c4)c3s2)C1 | -0.34 | 2.67 | 3.23 | 3.91 | 4.51 | 2.71 | 4.31 | 4.87 | 4.14 | 1.14
CCn1cc(-c2ccnc3[nH]ccc23)c(-c2cccc(NC(=O)Nc3ccc(OCc4ccccc4)cc3)c2)n1 | 5.87 | 0.81 | 2.87 | -0.96 | -2.55 | -0.49 | 0.34 | -0.88 | 0.39 | -0.55
CNC(=O)c1cc(-c2ccc(F)cc2)cc(-c2ccc(S(=O)(=O)N3CCCC3)cc2)c1N | 2.21 | 2.25 | 1.64 | 3.72 | 5.1 | 9.77 | 5.71 | 4.56 | 3.99 | 2.78
COc1cc2c(cc1Nc1nc(Nc3ccsc3C(N)=O)c3cc[nH]c3n1)N(C(=O)CN(C)C)CCC2(C)C | 94.8 | 76.5 | 79.4 | 7.38 | 4.2 | 5.74 | 13.5 | 9.36 | 7.81 | -6.03
c1ccc(-c2nc3n(c2-c2ccc4c(c2)OCO4)CCC3)nc1 | 1.9 | 0.9 | -0.41 | 0.69 | 2.51 | -0.68 | 1.92 | 4.46 | 1.25 | -1.29
